# Reference: article PMC7862700, “An all-to-all approach to the identification of sequence-specific readers for epigenetic DNA modifications on cytosine”
# Key:
# Test in all cases: DAPPL (digital affinity profiling via proximity ligation, sequencing); 10 mM Tris-HCl pH 7.5, 50 mM NaCl, 1 mM DTT, 4% glycerol, room temperature, 30 min; GST-TFs on glutathione beads, 16-mer random dsDNA library, 0.1% formaldehyde crosslink after washing; high values mean tight binding
# FLI1 = target: T1, FLI1 (Homo sapiens, UniProt Q01543 1-452); conditions: protein: recombinant; tags: N-terminal GST; dsDNA, one strand shown
# T1 sequence: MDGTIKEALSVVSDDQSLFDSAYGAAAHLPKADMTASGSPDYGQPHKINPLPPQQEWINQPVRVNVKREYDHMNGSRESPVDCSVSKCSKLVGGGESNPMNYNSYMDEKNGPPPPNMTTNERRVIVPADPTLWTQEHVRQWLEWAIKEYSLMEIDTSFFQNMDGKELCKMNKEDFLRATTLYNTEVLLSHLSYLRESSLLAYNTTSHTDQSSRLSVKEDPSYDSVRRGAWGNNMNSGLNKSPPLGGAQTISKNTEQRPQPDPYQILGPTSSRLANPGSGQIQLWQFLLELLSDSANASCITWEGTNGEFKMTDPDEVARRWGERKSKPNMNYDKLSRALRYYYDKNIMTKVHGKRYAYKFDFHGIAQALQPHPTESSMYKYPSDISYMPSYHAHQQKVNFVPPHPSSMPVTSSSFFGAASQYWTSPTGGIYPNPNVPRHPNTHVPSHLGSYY
# In short: (§1)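 Pools were built from human transcription factors expressed in yeast as GST fusions, captured on glutathione beads and DNA-barcoded, along with a tag-only sample. Incubation with 200 nmole of a 16-mer random double-stranded DNA library lasted 30 min at room temperature in Tris/NaCl/DTT/glycerol buffer, and was followed by washing, 0.1% formaldehyde crosslinking, proximity ligation, PCR amplification and Illumina NextSeq500 sequencing. Binding signal is the quotient of each hexamer's read frequency for a factor and its frequency for the tag-only sample.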
# ELK1 = target: T2, ELK1 (Homo sapiens, UniProt P19419 1-428); conditions: protein: recombinant; tags: N-terminal GST; dsDNA, one strand shown
# T2 sequence: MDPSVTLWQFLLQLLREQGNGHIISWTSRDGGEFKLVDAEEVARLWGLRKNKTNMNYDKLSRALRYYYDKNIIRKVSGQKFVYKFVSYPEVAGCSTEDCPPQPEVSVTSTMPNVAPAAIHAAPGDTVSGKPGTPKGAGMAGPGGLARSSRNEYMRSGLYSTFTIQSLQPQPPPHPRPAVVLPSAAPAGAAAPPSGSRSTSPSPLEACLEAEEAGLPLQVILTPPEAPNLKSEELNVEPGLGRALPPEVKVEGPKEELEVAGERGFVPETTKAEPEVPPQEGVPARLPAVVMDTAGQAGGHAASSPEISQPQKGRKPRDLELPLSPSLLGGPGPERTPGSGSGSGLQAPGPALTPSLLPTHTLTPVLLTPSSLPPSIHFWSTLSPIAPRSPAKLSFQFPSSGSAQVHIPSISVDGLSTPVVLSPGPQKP
# In short: as §1
# GABPA = target: T3, GABPA (Homo sapiens, UniProt Q06546 1-454); conditions: protein: recombinant; tags: N-terminal GST; dsDNA, one strand shown
# T3 sequence: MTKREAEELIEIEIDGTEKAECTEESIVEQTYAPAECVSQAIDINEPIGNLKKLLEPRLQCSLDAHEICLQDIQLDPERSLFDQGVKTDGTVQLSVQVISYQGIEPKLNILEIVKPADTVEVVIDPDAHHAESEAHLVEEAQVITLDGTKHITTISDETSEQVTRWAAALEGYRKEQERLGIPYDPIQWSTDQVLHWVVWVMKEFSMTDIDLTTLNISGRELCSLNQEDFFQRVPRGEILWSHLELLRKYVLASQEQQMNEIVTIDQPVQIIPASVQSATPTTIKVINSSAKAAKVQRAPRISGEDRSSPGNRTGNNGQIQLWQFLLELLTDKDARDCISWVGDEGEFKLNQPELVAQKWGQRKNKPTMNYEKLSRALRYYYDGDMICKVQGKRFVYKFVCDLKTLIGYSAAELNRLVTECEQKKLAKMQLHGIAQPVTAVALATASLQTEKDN
# In short: as §1
# ERG = target: T4, ERG (Homo sapiens, UniProt P11308 1-479); conditions: protein: recombinant; tags: N-terminal GST; dsDNA, one strand shown
# T4 sequence: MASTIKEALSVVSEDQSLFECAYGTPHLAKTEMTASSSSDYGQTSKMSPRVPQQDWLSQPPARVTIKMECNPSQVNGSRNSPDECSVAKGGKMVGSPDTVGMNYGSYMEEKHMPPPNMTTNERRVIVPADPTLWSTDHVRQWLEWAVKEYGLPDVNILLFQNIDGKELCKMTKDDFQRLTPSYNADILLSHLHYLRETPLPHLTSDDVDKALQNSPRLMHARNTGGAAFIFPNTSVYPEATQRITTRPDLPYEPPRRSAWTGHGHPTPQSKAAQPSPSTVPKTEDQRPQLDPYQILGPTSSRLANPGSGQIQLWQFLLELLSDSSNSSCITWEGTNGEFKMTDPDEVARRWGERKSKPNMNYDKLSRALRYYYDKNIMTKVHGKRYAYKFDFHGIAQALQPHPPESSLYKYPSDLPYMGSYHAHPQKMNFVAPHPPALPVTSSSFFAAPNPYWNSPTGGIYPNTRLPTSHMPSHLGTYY
# In short: as §1
# ELF1 = ELF1 (Homo sapiens, UniProt P32519 1-619); conditions: protein: recombinant; tags: N-terminal GST; dsDNA, one strand shown
# Chain of ELF1 (P32519 whole entry): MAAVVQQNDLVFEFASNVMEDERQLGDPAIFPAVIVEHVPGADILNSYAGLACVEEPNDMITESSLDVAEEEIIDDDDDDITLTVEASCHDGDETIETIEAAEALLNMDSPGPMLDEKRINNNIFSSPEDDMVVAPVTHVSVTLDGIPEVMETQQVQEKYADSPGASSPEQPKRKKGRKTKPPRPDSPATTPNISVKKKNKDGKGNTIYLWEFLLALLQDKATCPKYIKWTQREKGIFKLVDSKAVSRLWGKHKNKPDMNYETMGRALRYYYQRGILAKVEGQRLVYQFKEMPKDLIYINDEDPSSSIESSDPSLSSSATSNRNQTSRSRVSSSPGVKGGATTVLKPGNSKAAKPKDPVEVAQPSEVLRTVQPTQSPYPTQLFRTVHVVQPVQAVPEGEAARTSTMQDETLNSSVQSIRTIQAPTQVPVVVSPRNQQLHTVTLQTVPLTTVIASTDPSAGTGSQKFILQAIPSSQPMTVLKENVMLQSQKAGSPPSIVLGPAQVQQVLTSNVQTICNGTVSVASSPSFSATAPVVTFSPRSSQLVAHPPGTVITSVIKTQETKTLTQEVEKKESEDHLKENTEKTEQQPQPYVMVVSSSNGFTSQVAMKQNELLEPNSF
# In short: as §1
# EHF = target: T5, EHF (Homo sapiens, UniProt Q9NZC4 1-300); conditions: protein: recombinant; tags: N-terminal GST; dsDNA, one strand shown
# T5 sequence: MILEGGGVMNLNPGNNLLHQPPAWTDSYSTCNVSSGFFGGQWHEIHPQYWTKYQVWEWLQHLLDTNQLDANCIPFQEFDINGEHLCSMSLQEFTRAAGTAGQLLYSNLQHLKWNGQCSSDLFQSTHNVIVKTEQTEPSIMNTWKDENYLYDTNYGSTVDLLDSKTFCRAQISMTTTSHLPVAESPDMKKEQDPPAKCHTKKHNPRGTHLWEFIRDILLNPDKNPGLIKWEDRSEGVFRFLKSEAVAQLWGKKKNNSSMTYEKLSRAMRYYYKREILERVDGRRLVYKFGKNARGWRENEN
# In short: as §1
# SPI1 = SPI1 (Homo sapiens, UniProt P17947 1-270); conditions: protein: recombinant; tags: N-terminal GST; dsDNA, one strand shown
# In short: as §1
# SPIB = SPIB (Homo sapiens, UniProt Q01892 1-262); conditions: protein: recombinant; tags: N-terminal GST; dsDNA, one strand shown
# Chain of SPIB (Q01892 whole entry): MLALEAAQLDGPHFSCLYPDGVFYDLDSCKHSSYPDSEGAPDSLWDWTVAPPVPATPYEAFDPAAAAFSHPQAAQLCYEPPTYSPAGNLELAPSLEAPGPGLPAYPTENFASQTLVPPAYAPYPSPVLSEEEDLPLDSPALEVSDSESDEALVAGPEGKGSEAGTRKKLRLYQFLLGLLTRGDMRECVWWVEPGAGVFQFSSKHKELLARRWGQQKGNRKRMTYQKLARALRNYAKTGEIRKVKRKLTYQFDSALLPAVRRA
# In short: as §1
# ELK3 = target: T6, ELK3 (Homo sapiens, UniProt P41970 1-407); conditions: protein: recombinant; tags: N-terminal GST; dsDNA, one strand shown
# T6 sequence: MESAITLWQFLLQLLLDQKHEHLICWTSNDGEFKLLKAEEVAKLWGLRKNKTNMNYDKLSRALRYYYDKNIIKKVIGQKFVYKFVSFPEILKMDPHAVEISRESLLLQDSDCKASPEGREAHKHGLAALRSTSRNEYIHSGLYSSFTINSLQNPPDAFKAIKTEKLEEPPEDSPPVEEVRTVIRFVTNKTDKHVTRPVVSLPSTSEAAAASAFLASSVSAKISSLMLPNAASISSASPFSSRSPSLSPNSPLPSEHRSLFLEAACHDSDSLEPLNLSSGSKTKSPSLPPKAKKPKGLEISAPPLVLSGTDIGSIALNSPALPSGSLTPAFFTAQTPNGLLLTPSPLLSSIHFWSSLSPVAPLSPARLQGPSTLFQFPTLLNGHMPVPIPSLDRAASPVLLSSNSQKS
# In short: as §1
# FEV = target: T7, FEV (Homo sapiens, UniProt Q99581 1-238); conditions: protein: recombinant; tags: N-terminal GST; dsDNA, one strand shown
# T7 sequence: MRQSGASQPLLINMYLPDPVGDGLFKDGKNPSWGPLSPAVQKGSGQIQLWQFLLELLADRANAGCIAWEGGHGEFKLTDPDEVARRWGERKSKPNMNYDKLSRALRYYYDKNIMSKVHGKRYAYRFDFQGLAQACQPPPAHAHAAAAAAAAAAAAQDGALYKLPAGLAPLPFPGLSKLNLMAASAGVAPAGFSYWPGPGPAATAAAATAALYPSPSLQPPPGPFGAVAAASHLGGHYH
# In short: as §1
# ETV5 = ETV5 (Homo sapiens, UniProt P41161 1-510); conditions: protein: recombinant; tags: N-terminal GST; dsDNA, one strand shown
# Chain of ETV5 (P41161 whole entry): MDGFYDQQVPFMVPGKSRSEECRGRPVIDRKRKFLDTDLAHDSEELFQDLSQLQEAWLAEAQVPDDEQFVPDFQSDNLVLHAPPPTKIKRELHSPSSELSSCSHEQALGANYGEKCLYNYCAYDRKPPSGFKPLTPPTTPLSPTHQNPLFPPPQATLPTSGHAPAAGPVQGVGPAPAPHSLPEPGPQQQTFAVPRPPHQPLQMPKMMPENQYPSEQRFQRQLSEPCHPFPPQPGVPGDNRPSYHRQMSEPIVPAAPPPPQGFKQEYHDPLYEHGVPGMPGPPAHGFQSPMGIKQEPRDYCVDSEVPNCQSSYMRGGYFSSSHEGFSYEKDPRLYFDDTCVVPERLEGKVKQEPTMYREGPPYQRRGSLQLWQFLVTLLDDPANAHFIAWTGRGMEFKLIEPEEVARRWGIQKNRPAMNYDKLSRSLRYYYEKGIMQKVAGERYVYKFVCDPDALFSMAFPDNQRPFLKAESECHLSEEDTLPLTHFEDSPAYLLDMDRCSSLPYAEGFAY
# In short: as §1
# HSF1 = HSF1 (Homo sapiens, UniProt Q00613 1-529); conditions: protein: recombinant; tags: N-terminal GST; chain copies: 3; dsDNA, one strand shown
# Chain of HSF1 (Q00613 whole entry): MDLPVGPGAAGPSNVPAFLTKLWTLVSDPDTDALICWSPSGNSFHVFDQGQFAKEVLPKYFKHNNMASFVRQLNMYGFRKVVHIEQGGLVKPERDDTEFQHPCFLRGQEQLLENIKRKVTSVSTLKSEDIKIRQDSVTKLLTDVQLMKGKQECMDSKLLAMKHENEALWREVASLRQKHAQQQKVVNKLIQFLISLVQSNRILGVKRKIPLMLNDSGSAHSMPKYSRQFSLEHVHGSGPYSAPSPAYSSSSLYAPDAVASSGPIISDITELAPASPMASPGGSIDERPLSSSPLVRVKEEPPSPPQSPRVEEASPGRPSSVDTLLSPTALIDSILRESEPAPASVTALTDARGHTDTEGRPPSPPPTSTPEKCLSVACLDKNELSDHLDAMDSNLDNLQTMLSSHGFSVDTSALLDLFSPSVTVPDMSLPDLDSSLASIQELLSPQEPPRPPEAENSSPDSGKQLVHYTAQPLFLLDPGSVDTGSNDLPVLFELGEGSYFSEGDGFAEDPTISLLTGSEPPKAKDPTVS
# In short: as §1
# SPIC = target: T8, SPIC (Homo sapiens, UniProt Q8N5J4 1-248); conditions: protein: recombinant; tags: N-terminal GST; dsDNA, one strand shown
# T8 sequence: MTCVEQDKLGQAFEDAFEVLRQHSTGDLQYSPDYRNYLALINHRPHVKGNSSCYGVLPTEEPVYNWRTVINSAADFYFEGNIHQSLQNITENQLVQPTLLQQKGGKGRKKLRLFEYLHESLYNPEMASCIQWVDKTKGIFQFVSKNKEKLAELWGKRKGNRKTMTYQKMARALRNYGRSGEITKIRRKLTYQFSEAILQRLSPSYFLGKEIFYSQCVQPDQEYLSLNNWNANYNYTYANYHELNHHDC
# In short: as §1
# ELF4 = ELF4 (Homo sapiens, UniProt Q99607 1-663); conditions: protein: recombinant; tags: N-terminal GST; dsDNA, one strand shown
# Chain of ELF4 (Q99607 whole entry): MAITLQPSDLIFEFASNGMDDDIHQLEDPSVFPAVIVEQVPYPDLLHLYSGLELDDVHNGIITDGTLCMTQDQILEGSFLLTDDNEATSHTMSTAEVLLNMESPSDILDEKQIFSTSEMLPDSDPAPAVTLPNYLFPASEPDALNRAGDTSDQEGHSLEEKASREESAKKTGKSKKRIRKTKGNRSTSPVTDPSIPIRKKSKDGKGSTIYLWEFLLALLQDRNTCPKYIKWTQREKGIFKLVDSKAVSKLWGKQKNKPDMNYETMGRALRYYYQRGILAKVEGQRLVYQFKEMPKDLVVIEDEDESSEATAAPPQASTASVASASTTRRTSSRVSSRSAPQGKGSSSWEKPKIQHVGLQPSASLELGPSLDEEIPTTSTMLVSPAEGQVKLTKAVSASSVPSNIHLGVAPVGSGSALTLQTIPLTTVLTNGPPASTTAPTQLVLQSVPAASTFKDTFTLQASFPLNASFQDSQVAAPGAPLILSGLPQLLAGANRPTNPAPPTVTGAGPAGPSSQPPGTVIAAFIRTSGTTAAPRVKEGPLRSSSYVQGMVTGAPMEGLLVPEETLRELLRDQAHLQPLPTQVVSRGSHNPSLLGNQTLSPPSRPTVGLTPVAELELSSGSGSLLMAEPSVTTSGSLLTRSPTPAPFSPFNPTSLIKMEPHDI
# In short: as §1
# ELK4 = target: T9, ELK4 (Homo sapiens, UniProt P28324-2 1-405); conditions: protein: recombinant; tags: N-terminal GST; dsDNA, one strand shown
# T9 sequence: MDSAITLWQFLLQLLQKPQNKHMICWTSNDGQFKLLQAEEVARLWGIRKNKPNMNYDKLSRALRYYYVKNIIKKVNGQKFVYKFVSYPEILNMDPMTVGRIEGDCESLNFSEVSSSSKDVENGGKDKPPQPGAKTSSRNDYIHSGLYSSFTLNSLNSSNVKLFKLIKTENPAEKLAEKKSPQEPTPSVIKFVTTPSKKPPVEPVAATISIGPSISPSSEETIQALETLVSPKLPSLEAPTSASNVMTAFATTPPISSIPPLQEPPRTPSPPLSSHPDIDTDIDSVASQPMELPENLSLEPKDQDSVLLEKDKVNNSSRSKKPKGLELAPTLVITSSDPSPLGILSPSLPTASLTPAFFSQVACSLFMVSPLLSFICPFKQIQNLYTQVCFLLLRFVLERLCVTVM
# In short: as §1
# ETV2 = target: T10, ETV2 (Homo sapiens, UniProt O00321 1-342); conditions: protein: recombinant; tags: N-terminal GST; dsDNA, one strand shown
# T10 sequence: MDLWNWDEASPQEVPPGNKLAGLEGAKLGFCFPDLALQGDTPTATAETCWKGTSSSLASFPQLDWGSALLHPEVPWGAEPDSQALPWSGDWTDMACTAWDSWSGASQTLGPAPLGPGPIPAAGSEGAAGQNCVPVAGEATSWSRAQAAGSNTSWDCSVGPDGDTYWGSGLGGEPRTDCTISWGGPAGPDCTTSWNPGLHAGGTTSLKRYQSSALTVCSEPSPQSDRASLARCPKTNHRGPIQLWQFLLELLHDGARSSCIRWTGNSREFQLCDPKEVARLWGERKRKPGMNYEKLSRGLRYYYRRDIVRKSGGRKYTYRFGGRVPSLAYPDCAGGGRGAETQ
# In short: as §1
# ELF3 = target: T11, ELF3 (Homo sapiens, UniProt P78545 1-371); conditions: protein: recombinant; tags: N-terminal GST; dsDNA, one strand shown
# T11 sequence: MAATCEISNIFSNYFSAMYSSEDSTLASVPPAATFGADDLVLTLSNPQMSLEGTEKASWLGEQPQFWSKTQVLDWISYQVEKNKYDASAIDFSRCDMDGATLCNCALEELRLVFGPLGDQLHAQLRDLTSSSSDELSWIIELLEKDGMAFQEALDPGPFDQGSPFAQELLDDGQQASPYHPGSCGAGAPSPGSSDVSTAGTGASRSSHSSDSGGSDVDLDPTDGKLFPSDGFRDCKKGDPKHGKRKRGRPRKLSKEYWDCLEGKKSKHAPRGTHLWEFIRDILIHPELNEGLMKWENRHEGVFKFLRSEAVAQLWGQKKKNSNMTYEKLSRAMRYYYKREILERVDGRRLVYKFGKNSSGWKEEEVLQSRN
# In short: as §1
# CRX = CRX (Homo sapiens, UniProt O43186 1-299); conditions: protein: recombinant; tags: N-terminal GST; dsDNA, one strand shown
# Chain of CRX (O43186 whole entry): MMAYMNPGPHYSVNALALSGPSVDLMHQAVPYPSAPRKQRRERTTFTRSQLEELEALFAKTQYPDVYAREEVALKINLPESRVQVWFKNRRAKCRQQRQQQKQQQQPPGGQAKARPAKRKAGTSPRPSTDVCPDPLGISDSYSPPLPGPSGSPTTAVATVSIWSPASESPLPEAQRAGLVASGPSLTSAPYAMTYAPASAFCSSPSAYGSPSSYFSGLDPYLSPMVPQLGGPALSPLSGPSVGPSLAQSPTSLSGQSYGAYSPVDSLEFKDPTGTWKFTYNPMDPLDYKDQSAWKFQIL
# In short: as §1
# ETV1 = ETV1 (Homo sapiens, UniProt P50549 1-477); conditions: protein: recombinant; tags: N-terminal GST; dsDNA, one strand shown
# Chain of ETV1 (P50549 whole entry): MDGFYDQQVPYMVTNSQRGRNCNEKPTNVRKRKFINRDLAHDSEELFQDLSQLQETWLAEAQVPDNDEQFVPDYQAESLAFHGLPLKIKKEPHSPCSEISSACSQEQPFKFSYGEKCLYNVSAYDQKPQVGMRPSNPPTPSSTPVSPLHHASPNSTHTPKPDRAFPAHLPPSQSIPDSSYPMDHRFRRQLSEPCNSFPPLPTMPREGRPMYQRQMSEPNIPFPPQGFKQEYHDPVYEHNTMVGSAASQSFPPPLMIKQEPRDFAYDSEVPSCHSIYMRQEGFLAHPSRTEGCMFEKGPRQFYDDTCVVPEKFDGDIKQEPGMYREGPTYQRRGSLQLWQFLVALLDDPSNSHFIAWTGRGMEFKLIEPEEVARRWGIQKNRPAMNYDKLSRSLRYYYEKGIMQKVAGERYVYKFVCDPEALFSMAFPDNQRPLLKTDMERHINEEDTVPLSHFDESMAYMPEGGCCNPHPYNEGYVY
# In short: as §1
sequence,measurement,setting,value
TCACAC,binding signal,FLI1,"1.31 fold enrichment (6-mer frequency, TF over GST control)"
same,binding signal,ELK1,"1.19 fold enrichment (6-mer frequency, TF over GST control)"
same,binding signal,GABPA,"1.34 fold enrichment (6-mer frequency, TF over GST control)"
same,binding signal,ERG,"1.31 fold enrichment (6-mer frequency, TF over GST control)"
same,binding signal,ELF1,"1.32 fold enrichment (6-mer frequency, TF over GST control)"
same,binding signal,EHF,"1.3 fold enrichment (6-mer frequency, TF over GST control)"
same,binding signal,SPI1,"1.23 fold enrichment (6-mer frequency, TF over GST control)"
same,binding signal,SPIB,"1.29 fold enrichment (6-mer frequency, TF over GST control)"
same,binding signal,ELK3,"1.46 fold enrichment (6-mer frequency, TF over GST control)"
same,binding signal,FEV,"1.35 fold enrichment (6-mer frequency, TF over GST control)"
same,binding signal,ETV5,"1.31 fold enrichment (6-mer frequency, TF over GST control)"
same,binding signal,HSF1,"1.06 fold enrichment (6-mer frequency, TF over GST control)"
same,binding signal,SPIC,"1.24 fold enrichment (6-mer frequency, TF over GST control)"
same,binding signal,ELF4,"1.36 fold enrichment (6-mer frequency, TF over GST control)"
same,binding signal,ELK4,"1.31 fold enrichment (6-mer frequency, TF over GST control)"
same,binding signal,ETV2,"1.29 fold enrichment (6-mer frequency, TF over GST control)"
same,binding signal,ELF3,"1.19 fold enrichment (6-mer frequency, TF over GST control)"
same,binding signal,CRX,"1.07 fold enrichment (6-mer frequency, TF over GST control)"
same,binding signal,ETV1,"1.33 fold enrichment (6-mer frequency, TF over GST control)"
